Results on 40 sequences are retold here after the supplement of paper PMC6555819.

The first assay deals with LXRb homodimer (NR concentration 270 nM). Description: PBM binding z-score (relative to random genomic background probes); higher = stronger binding; sequences stand for … in GC…GCGATTGACAGCGTAGAATGAAGG
In short, it runs like this:
(§1)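 Binding z-scores take random background probes as their reference. They come from custom Agilent 4×180K protein-binding microarrays incubated 1 h with ligand-free nuclear receptor dimers, with antibodies against each partner (one per run) detecting binding. Scanned fluorescence was regression-normalized.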
As to TCATATAGGTAACAGGTGAAAGTCGGTGTGGTAA, the PBM binding z-score turned out to be 0.411.
On the same count and under the same terms, with AGAATGAGGTTACCAAAGATCAGGGACACGCTTG the figure was -0.234; with CGAACTAGGTCAAGGACAGTGCATCTCCGCACGC, -0.386; with CCTACTGGGCCATCTGGTCATTGATATCAACGTT, -0.192.
Still for that read-out and setting: the figure for CGTCCAAGGTCAAAGGAGGTCAGTGAAGACAGAT is 1.51; for ACTAGCAGGCCAAGTTTGGGTGACTCAAACAAAG it is -0.715; for CAAACTAGGTCACCGGAAGGTCAAAATCCGCATG it is 1.71.
Still for that read-out and setting: the figure for CCTGCTAGGTCAATGGTCAACTAAAGCAGCTCGC is -0.0517.
In the case of CCAGACAGGTGAGAAGGTATCTCAGCCTCGATTA, the PBM binding z-score was -0.551.
In turn, TCTAGCAAGCCAGAGGGTCACTCAAGAGGTACGG displayed a PBM binding z-score of -1.21.
The sequence CGTCCAAGGTCAGAGAGCTCAGTGAATGCCGAGT showed a PBM binding z-score of -0.554.
On the same count and under the same terms, the figure for CGTCCAAGGTCAAGGTCAGCGAAAGAGACTCGAA is 0.78; for CCTACTCGGCCATTCAGAGGTCATTGATCATATG it is 1.6.
On the same count and under the same terms, the figure for TCGAATAGGTTACCAATGGGGCATTCAGCTTTCT is -0.392; for ATCGAGAGGTCGAAGGTGAGTATACCCACCCGAA it is -0.284.
Same read-out and setting: with CCTTGCAGGCCAGGGTCACTCAAGCATTTCGCTT the figure was -1.06; with TCGCGTAGGTTAGTCGGGGCATTCAGCCAACATA, -0.797; with AGGATGAGGTTACCAAAGATCAGGGAAACGCTTG, 0.353.

A further assay concerns PPARa:RXRa (NR concentration 270 nM, RXRa partner concentration 90 nM). The assay is described as above. In a few lines: as §1
AATACAGGGTCATCGTAGGCCAGAGAACGCACAG returned a PBM binding z-score of 6.16.
Same read-out and setting: with CCGACTGGGGCATAAGGTTACGATAAGCCAGCCC the figure was 2.41; with CGTCCAAGGTCAGAGAGGTAAGTGAATGCCGAGT, 3.93; with TCGAGTAGGTTACCAATGGGGCGTTCAGCTTTCT, 1.09.
On the same count and under the same terms, with CCTCCTGGGCCAAAGGTCATTGATTCCAATGCTC the figure was 5.6; with GCGACTGGGGCATCAGGAGGTTACCATAACTTAA, 1.7.
Same read-out and setting: the figure for CCTATTAGTTGACCATAAGGGCAACGGAAGCTCG is 0.552; for CAAACTAGGTCAACGGAAGGTCAAAGTCCGCATG it is 5.74.
ACTATTAGTTGAGACGCGGGCAACCGATAGGTTG: the PBM binding z-score is -0.624.
On the same count and under the same terms, the figure for ACTAGTTAGTCAGCTGAGGTCACACACAATTCGG is 3.87.
Same read-out and setting: the figure for ATCGAAAGGTCGAAGGTGAATATACCCACCCGAA is 5.24; for ATATCTAGGTTAGCTGGGGTCATTCAGACTAGGC it is 5.23.
For the sequence TCTTGTAGATCAAGCAGGTTAAGAAGGCCTGAGT, the PBM binding z-score worked out at 0.84.
For the sequence CCAGACAGGTTAAAGGTAACTCAGTCTGGTACGC, the PBM binding z-score is 3.7.
TCTTGTAGATCAAAGGTTAAGTAAGCCGAAGCCT registered a PBM binding z-score of 4.84.
The same measure, in the same setting: with TCTGCAAGGTCAGTTGGTCAGCTAACGAGCTGCC the figure was 3.4; with TTACCAAGGTGAAGGTCGCTGATCCCTCTGTAGA, 2.43; with ACTTACGGGGCAACGAGGTTATAGCACGCGTATA, 2.21.
Still for that read-out and setting: with TCTGCTAGGTCAACGATGGTCAGCCAATCTGCTA the figure was 3.17; with ATCTCTACGTAACCAAGTTCAGTGAATGCCGAAC, 0.166; with GCTATTAGTTGAAAGGGCATCCGAATGATTCTCG, 2.22.
CGAACTAGGTCGTTGACAGGACAGTGAATAGTAA had a PBM binding z-score of 1.98.
On the same count and under the same terms, the figure for TCATATAGGTAACAGGTGAAAGTCGGTGTGGTAA is 3.53; for AGAATGAGGTTACCAAAGATCAGGGACACGCTTG it is 3.38; for CGAACTAGGTCAAGGACAGTGCATCTCCGCACGC it is 4.35.
As to CCTACTGGGCCATCTGGTCATTGATATCAACGTT, the PBM binding z-score is 0.878.
On the same count and under the same terms, with CGTCCAAGGTCAAAGGAGGTCAGTGAAGACAGAT the figure was 6.08; with ACTAGCAGGCCAAGTTTGGGTGACTCAAACAAAG, -0.036.
Take CAAACTAGGTCACCGGAAGGTCAAAATCCGCATG: the PBM binding z-score stood at 6.21.
Same read-out and setting: with CCTGCTAGGTCAATGGTCAACTAAAGCAGCTCGC the figure was 3.42; with CCAGACAGGTGAGAAGGTATCTCAGCCTCGATTA, 0.0664.
The same measure, in the same setting: with TCTAGCAAGCCAGAGGGTCACTCAAGAGGTACGG the figure was 2.
The same measure, in the same setting: the figure for CGTCCAAGGTCAGAGAGCTCAGTGAATGCCGAGT is 3.92; for CGTCCAAGGTCAAGGTCAGCGAAAGAGACTCGAA it is 5.89; for CCTACTCGGCCATTCAGAGGTCATTGATCATATG it is 3.7.
TCGAATAGGTTACCAATGGGGCATTCAGCTTTCT yielded a PBM binding z-score of 1.87.
ATCGAGAGGTCGAAGGTGAGTATACCCACCCGAA showed a PBM binding z-score of 4.07.
The same measure, in the same setting: the figure for CCTTGCAGGCCAGGGTCACTCAAGCATTTCGCTT is 3.29.
On the same count and under the same terms, with TCGCGTAGGTTAGTCGGGGCATTCAGCCAACATA the figure was 0.69; with AGGATGAGGTTACCAAAGATCAGGGAAACGCTTG, 2.93.

A further assay has as its system PPARg:RXRa (NR concentration 180 nM, RXRa partner concentration 90 nM). The assay is described as above. In short, it runs like this:
as §1
In turn, AATACAGGGTCATCGTAGGCCAGAGAACGCACAG displayed a PBM binding z-score of 7.11.
The same measure, in the same setting: the figure for CCGACTGGGGCATAAGGTTACGATAAGCCAGCCC is 2.58; for CGTCCAAGGTCAGAGAGGTAAGTGAATGCCGAGT it is 2.19; for TCGAGTAGGTTACCAATGGGGCGTTCAGCTTTCT it is -0.0878.
CCTCCTGGGCCAAAGGTCATTGATTCCAATGCTC showed a PBM binding z-score of 9.24.
On the same count and under the same terms, with GCGACTGGGGCATCAGGAGGTTACCATAACTTAA the figure was 1.35; with CCTATTAGTTGACCATAAGGGCAACGGAAGCTCG, 0.455.
The same measure, in the same setting: the figure for CAAACTAGGTCAACGGAAGGTCAAAGTCCGCATG is 9.03; for ACTATTAGTTGAGACGCGGGCAACCGATAGGTTG it is 0.371.
Same read-out and setting: with ACTAGTTAGTCAGCTGAGGTCACACACAATTCGG the figure was 1.72; with ATCGAAAGGTCGAAGGTGAATATACCCACCCGAA, 5.61; with ATATCTAGGTTAGCTGGGGTCATTCAGACTAGGC, 5.59.
In turn, TCTTGTAGATCAAGCAGGTTAAGAAGGCCTGAGT gave a PBM binding z-score of -0.304.
Still for that read-out and setting: the figure for CCAGACAGGTTAAAGGTAACTCAGTCTGGTACGC is 4.55; for TCTTGTAGATCAAAGGTTAAGTAAGCCGAAGCCT it is 8.98.
Still for that read-out and setting: the figure for TCTGCAAGGTCAGTTGGTCAGCTAACGAGCTGCC is 1.45; for TTACCAAGGTGAAGGTCGCTGATCCCTCTGTAGA it is 2.63; for ACTTACGGGGCAACGAGGTTATAGCACGCGTATA it is 1.64.
Turning to TCTGCTAGGTCAACGATGGTCAGCCAATCTGCTA, the PBM binding z-score was 2.73.
The same measure, in the same setting: with ATCTCTACGTAACCAAGTTCAGTGAATGCCGAAC the figure was 0.223; with GCTATTAGTTGAAAGGGCATCCGAATGATTCTCG, 2.35; with CGAACTAGGTCGTTGACAGGACAGTGAATAGTAA, 2.2.
On the same count and under the same terms, the figure for TCATATAGGTAACAGGTGAAAGTCGGTGTGGTAA is 5.3; for AGAATGAGGTTACCAAAGATCAGGGACACGCTTG it is 2.84; for CGAACTAGGTCAAGGACAGTGCATCTCCGCACGC it is 7.23.
On the same count and under the same terms, with CCTACTGGGCCATCTGGTCATTGATATCAACGTT the figure was 1.09.
CGTCCAAGGTCAAAGGAGGTCAGTGAAGACAGAT gave a PBM binding z-score of 5.84.
Still for that read-out and setting: with ACTAGCAGGCCAAGTTTGGGTGACTCAAACAAAG the figure was -0.341; with CAAACTAGGTCACCGGAAGGTCAAAATCCGCATG, 9.82.
CCTGCTAGGTCAATGGTCAACTAAAGCAGCTCGC yielded a PBM binding z-score of 5.68.
On the same count and under the same terms, the figure for CCAGACAGGTGAGAAGGTATCTCAGCCTCGATTA is 0.278.
Still for that read-out and setting: with TCTAGCAAGCCAGAGGGTCACTCAAGAGGTACGG the figure was 0.737; with CGTCCAAGGTCAGAGAGCTCAGTGAATGCCGAGT, 1.95; with CGTCCAAGGTCAAGGTCAGCGAAAGAGACTCGAA, 6.76.
CCTACTCGGCCATTCAGAGGTCATTGATCATATG displayed a PBM binding z-score of 1.05.
On the same count and under the same terms, with TCGAATAGGTTACCAATGGGGCATTCAGCTTTCT the figure was 0.255; with ATCGAGAGGTCGAAGGTGAGTATACCCACCCGAA, 3.99.
The sequence CCTTGCAGGCCAGGGTCACTCAAGCATTTCGCTT returned a PBM binding z-score of 1.01.
The same measure, in the same setting: with TCGCGTAGGTTAGTCGGGGCATTCAGCCAACATA the figure was -0.444.
AGGATGAGGTTACCAAAGATCAGGGAAACGCTTG yielded a PBM binding z-score of 1.55.
